Test results reported in the supplement of paper PMC4894684.
Counter-ions that a name gives are not always drawn. ± gives the standard deviation of the averaged measurements.

tested on: Toxoplasma gondii RH (in HFF); experiment: parasite growth relative to the screen mean (all compounds = 100%); higher = less inhibition of parasite growth; conditions: 5 µM; 72 h; oxygen 21 %
Summary of the method: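 Library compounds (10 mM DMSO stocks) were pin-transferred to 5 µM final onto confluent human foreskin fibroblasts in 96-well plates, then infected within 2 h with RH β-Gal–GFP Toxoplasma (MOI 1:5) and grown 72 h at 21% O2. Parasite number came from a CPRG β-Gal assay against in-plate standard curves. Growth is expressed relative to the screen mean (all compounds = 100%), averaged over two screens. Uninfected host-cell viability was checked by CellTiter-Blue.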

Compound	parasite growth [%]
Cc1nc2c(OCc3ccccc3)cccn2c1CC#N	153 ± 7.3
COc1ccc(CCN(C)CCCOc2ccc(S(=O)(=O)c3c(C(C)C)c4ccccc4n3C)cc2)cc1OC	< 0
CCOC(=O)c1ncn2c1CN(C)C(=O)c1cc(F)ccc1-2 [Flumazenil]	84.5 ± 15
CN1CC(=O)N=C1NC(=O)Nc1cccc(Cl)c1 [Fenobam]	134 ± 5.3
CN1CCN(C2=Nc3cc(Cl)ccc3Nc3ccccc32)CC1 [Clozapine]	178 ± 40
CNCC[C@@H](Oc1ccccc1C)c1ccccc1 [Tomoxetine hydrochloride]	85.9 ± 8.6
Cc1ccc(/C=N/NC(=O)c2ccccc2Oc2ccccc2)o1	72.7 ± 4.9
CCCCCCCCCCCCCCCC(=O)NCCO [Palmitoylethanolamide]	64.8 ± 16
O=C(COc1cccc2c(=O)[nH]ccc12)c1ccccc1	92.69 ± 0.78
CN(Cc1cnc2nc(N)nc(N)c2n1)c1ccc(C(=O)N[C@@H](CCC(=O)O)C(=O)O)cc1 [Methotrexate]	161 ± 27
CC[C@H](C)C(=O)O[C@H]1C[C@@H](C)C=C2C=C[C@H](C)[C@H](CC[C@@H]3C[C@@H](O)CC(=O)O3)[C@H]21 [Lovastatin]	128 ± 17
CC[C@H](CO)Nc1nc(Nc2cccc(-c3ccccn3)c2)c2ncn(C(C)C)c2n1 [(R)-DRF053 dihydrochloride]	32.4 ± 16
C[C@@H]1CN(CCCn2c3ccccc3c3ccccc32)C[C@H](C)N1 [Rimcazole dihydrochloride]	31.8 ± 4.5
CC[C@H](C)C(=O)O[C@H]1CCC=C2C=C[C@H](C)[C@H](CC[C@@H]3C[C@@H](O)CC(=O)O3)[C@H]21 [Mevastatin]	109 ± 3.3
OC[C@H]1O[C@@H](n2cnc3c(N[C@H]4CCC[C@@H]4O)ncnc32)[C@H](O)[C@@H]1O	140 ± 10
CC(C)C1C2CCC(C2)C1N (stereo not drawn)	118 ± 6.6
N=C(N)NC(=O)c1nc(Cl)c(N)nc1N [Amiloride hydrochloride]	102 ± 30
CC(C)N(CCC(=O)c1ccc2ccccc2c1)Cc1ccccc1	77.6 ± 4.8
c1ccc(C(NCCNC(c2ccccc2)c2ccccc2)c2ccccc2)cc1 [AMN 082 dihydrochloride]	35.1 ± 15

Compound	parasite growth [%]
OC(CN1CCN(c2cccc(Cl)c2)CC1)C(c1ccccc1)c1ccccc1 (stereo not drawn)	147 ± 28
CC(CCCCC(=O)Nc1ccc(C(F)(F)F)cc1)NCCc1cnc[nH]1 (stereo not drawn) [HTMT dimaleate]	95.1 ± 7.2
CCN1CCCC1CNC(=O)c1cc(S(=O)(=O)CC)c(N)cc1OC (stereo not drawn) [Amisulpride]	115 ± 14
COc1ccc(Cl)cc1NC(=O)Nc1cc(C)nc2ccccc12	52.7 ± 30
O=C(CCCCCN1C(=O)c2cccc3cccc(c23)C1=O)NO [Scriptaid]	< 0
CCOc1cc(C(=O)Nc2ccc(Cl)c(-c3nc4ccccc4[nH]3)c2)cc(OCC)c1OCC	23.3 ± 3.9
CC(C)NC[C@H](O)COc1cccc2[nH]ccc12 [(S)-(-)-Pindolol]	127 ± 20
COc1ccc(-c2ccc(=N)n(CCCC(=O)O)n2)cc1	133 ± 26
Cc1ccccc1C(=O)c1ccc(Nc2ccc(Br)cc2N)cc1Cl	172 ± 48
c1ccc(COCCCc2c[nH]cn2)cc1 [Proxyfan Oxalate]	112 ± 18
OCC1OC(n2cnc3c(NC4CCCC4)nc(Cl)nc32)C(O)C1O (stereo not drawn) [2-Chloro-N6-cyclopentyladenosine]	138 ± 11
CN1C(=O)C(Cc2c[nH]c3ccccc23)NC1=S (stereo not drawn) [Necrostatin-1]	186 ± 6.6
Cn1cc(C2=C(c3ccc(Cl)cc3Cl)C(=O)NC2=O)c2ccccc21	136 ± 4.2
CC(C)(CO)Cc1cc(C(C)(C)C)c(O)c(C(C)(C)C)c1	192 ± 11
Cc1cccc(/C=C/c2ccccc2)n1	99.2 ± 63
N[C@H](C(=O)O)[C@H](OCc1ccccc1)C(=O)O (racemic)	80.3 ± 61
O=C(O)c1ccccc1Nc1cccc(OCc2ccc3ccccc3n2)c1 [SR 2640 hydrochloride]	135 ± 9.3
CC(C1=C(CCN(C)C)Cc2ccccc21)c1ccccn1 (stereo in doubt) [(S)-(+)-Dimethindene maleate]	83.1 ± 56
COc1ccc2[nH]c(-c3ccccc3)c(CCNC(C)=O)c2c1 [2-Phenylmelatonin]	149 ± 20
